Source: ChEMBL document CHEMBL1961873, “Compounds: GSK PKIS; Assays: Nanosyn kinase panel” (2012)

Tests used:
[1] = target: T1, Inhibitor of nuclear factor kappa-B kinase subunit epsilon (Homo sapiens) (UniProt Q14164); conditions: at 1 µM;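 also: reported values are averaged percent inhibition figures against human IKKε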
T1 sequence (whole entry): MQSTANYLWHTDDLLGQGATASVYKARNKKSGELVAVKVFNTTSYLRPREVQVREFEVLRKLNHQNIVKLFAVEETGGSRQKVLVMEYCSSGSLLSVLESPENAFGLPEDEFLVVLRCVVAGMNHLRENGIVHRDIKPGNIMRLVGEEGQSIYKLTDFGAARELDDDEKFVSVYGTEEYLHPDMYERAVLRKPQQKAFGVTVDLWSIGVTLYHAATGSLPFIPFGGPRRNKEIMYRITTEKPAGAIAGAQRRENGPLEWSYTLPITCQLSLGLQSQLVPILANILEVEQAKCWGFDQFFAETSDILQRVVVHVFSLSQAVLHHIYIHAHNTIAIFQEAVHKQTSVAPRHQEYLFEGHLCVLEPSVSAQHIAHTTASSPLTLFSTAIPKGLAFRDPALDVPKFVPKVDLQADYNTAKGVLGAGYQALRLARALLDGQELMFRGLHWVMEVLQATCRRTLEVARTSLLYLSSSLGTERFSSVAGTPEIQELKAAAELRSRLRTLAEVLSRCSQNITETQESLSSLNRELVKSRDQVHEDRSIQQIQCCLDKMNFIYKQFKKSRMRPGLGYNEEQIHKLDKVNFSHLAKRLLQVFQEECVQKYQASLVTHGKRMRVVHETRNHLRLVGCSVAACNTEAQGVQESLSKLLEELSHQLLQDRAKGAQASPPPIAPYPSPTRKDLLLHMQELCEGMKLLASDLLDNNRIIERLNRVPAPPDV

[2] = target: T2, Serine/threonine-protein kinase Nek1 (Homo sapiens) (UniProt Q96PY6); conditions: at 0.1 µM
T2 sequence (whole entry): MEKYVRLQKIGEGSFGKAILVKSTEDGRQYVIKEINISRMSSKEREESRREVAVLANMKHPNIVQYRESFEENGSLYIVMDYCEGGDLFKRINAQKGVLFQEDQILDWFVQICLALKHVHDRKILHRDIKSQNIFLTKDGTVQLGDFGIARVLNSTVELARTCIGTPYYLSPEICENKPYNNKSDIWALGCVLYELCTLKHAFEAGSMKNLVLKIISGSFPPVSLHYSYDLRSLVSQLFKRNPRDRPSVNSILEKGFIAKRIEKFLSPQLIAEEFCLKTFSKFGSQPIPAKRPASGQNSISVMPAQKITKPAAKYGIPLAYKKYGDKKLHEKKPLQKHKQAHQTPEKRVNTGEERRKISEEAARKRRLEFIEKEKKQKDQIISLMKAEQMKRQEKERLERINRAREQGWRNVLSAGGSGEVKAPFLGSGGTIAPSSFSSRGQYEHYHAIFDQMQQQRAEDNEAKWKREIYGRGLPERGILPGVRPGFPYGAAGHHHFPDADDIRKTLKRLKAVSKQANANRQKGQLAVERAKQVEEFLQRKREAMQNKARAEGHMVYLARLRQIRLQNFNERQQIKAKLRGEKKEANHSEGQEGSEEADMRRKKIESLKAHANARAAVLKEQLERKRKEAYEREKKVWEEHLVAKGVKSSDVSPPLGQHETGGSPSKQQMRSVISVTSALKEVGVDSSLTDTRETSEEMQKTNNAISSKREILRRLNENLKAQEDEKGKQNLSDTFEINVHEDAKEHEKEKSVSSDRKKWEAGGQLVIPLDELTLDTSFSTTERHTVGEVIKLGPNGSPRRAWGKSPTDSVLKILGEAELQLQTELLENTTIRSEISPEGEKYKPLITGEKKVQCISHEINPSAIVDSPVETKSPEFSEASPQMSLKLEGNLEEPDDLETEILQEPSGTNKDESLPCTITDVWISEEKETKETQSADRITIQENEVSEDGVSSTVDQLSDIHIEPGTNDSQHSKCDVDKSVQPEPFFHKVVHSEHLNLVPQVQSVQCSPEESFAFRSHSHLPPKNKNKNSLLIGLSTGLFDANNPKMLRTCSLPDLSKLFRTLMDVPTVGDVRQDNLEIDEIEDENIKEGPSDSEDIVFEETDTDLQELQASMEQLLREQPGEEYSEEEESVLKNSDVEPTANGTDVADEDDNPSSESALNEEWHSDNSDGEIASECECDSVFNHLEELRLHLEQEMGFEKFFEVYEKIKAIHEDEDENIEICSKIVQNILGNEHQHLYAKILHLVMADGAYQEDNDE

[3] = target: T2, Serine/threonine-protein kinase Nek1 (Homo sapiens); conditions: at 1 µM
[4] = target: T3, Serine/threonine-protein kinase Nek2 (Homo sapiens) (UniProt P51955); conditions: at 0.1 µM
T3 sequence (whole entry): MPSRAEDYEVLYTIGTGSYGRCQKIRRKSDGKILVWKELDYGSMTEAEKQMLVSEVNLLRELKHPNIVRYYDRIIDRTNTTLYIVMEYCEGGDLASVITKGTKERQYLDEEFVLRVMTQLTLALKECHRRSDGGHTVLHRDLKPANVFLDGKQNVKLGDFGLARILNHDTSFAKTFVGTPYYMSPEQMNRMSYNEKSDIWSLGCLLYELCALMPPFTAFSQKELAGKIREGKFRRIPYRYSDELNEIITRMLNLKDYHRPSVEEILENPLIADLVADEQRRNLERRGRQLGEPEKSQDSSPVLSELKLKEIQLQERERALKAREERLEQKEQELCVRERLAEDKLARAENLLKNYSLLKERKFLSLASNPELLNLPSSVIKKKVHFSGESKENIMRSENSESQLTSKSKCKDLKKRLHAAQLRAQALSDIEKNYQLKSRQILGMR

[5] = target: T3, Serine/threonine-protein kinase Nek2 (Homo sapiens); conditions: at 1 µM
[6] = target: Serine/threonine-protein kinase Nek6 (Homo sapiens) (UniProt Q9HC98); conditions: at 0.1 µM
Chain of Serine/threonine-protein kinase Nek6 (Homo sapiens) (Q9HC98 whole entry): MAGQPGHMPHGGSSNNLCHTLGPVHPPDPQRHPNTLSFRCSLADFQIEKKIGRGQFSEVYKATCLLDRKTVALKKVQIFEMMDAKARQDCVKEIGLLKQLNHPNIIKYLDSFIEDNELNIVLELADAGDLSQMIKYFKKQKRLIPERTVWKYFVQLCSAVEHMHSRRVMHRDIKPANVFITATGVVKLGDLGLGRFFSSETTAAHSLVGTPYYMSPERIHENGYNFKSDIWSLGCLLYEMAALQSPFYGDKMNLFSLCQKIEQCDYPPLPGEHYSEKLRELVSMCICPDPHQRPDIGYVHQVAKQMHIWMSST

[7] = target: Serine/threonine-protein kinase Nek6 (Homo sapiens) (UniProt Q9HC98); conditions: at 1 µM
[8] = target: Serine/threonine-protein kinase Nek7 (Homo sapiens) (UniProt Q8TDX7); conditions: at 0.1 µM
Chain of Serine/threonine-protein kinase Nek7 (Homo sapiens) (Q8TDX7 whole entry, looked up): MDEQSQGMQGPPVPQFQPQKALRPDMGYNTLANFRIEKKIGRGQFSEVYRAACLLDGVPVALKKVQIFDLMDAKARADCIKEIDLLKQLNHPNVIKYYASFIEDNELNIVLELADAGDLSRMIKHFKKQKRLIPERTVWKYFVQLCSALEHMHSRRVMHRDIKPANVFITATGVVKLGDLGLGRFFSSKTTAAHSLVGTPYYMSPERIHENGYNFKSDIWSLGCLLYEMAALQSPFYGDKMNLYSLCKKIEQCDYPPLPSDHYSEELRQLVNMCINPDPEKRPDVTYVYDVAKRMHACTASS

[9] = target: Serine/threonine-protein kinase Nek7 (Homo sapiens) (UniProt Q8TDX7); conditions: at 1 µM
[10] = target: T4, Serine/threonine-protein kinase Nek9 (Homo sapiens) (UniProt Q8TD19); conditions: at 0.1 µM
T4 sequence (whole entry): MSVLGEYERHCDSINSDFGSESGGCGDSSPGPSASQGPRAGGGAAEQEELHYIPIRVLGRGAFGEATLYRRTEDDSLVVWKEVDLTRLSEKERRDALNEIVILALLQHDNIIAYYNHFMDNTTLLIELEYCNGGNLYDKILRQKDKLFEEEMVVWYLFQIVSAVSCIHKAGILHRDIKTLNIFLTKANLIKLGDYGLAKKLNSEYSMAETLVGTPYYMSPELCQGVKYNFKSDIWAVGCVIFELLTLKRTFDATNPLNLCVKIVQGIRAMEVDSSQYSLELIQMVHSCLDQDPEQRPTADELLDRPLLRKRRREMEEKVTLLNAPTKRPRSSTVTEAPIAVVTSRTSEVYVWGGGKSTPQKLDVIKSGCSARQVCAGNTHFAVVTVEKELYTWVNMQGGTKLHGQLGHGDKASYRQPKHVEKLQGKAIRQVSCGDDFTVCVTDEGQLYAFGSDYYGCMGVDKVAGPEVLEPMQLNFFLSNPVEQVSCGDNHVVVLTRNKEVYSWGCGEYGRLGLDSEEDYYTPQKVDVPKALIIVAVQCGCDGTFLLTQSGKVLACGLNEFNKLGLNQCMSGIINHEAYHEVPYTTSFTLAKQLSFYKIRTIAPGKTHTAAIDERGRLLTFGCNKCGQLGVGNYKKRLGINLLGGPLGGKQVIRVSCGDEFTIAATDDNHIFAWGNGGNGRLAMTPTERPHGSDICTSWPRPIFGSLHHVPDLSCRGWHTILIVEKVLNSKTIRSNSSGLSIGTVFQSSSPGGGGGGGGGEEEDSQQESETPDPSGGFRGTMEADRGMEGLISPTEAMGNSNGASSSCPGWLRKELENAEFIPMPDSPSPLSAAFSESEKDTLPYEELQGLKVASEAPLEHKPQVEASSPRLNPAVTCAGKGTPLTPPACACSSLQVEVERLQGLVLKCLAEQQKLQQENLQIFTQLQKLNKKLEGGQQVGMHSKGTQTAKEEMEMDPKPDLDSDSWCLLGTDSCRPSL

[11] = target: T4, Serine/threonine-protein kinase Nek9 (Homo sapiens); conditions: at 1 µM
[12] = target: Serine/threonine-protein kinase PLK1 (Homo sapiens) (UniProt P53350); conditions: at 0.1 µM
Chain of Serine/threonine-protein kinase PLK1 (Homo sapiens) (P53350 whole entry): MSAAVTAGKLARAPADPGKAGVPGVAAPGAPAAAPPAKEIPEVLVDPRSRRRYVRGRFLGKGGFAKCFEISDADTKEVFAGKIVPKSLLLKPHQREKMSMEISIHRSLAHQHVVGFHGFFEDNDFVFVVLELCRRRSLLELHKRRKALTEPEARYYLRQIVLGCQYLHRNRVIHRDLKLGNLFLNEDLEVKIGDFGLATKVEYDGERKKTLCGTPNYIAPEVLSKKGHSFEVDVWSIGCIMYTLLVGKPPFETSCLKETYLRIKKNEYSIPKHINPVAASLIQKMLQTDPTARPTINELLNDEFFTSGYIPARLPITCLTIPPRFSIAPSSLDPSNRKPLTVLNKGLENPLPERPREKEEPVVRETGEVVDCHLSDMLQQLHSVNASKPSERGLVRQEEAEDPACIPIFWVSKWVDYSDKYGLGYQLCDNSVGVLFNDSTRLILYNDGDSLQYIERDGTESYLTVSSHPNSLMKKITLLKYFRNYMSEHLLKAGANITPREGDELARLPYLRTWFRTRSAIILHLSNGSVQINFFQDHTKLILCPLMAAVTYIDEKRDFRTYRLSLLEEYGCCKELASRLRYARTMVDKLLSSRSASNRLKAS

[13] = target: Serine/threonine-protein kinase PLK1 (Homo sapiens) (UniProt P53350); conditions: at 1 µM
[14] = target: T5, Dual specificity protein kinase TTK (Homo sapiens) (UniProt P33981); conditions: at 0.1 µM
T5 sequence (whole entry): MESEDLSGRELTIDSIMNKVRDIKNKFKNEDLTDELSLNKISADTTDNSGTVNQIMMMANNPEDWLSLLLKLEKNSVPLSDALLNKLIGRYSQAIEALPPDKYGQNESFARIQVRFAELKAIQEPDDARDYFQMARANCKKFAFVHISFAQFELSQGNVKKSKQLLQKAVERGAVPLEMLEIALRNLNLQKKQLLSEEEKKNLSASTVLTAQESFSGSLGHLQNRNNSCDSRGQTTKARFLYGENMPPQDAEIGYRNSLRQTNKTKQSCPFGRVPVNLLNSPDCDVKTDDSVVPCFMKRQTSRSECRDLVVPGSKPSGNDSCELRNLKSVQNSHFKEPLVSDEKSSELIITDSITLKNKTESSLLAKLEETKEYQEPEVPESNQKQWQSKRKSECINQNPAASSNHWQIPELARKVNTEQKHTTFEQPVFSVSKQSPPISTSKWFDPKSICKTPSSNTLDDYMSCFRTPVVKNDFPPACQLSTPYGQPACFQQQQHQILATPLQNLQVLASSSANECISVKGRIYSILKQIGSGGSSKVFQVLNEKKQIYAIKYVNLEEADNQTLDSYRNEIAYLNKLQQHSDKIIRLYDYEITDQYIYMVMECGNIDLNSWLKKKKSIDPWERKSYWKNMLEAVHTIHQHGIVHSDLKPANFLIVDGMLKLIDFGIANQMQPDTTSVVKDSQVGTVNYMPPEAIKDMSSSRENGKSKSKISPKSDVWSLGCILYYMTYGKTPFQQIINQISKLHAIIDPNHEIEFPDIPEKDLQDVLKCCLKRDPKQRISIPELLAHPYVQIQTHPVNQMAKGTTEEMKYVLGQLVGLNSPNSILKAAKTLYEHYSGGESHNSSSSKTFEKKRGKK

[15] = test system: T6, Receptor-type tyrosine-protein kinase FLT3 (Homo sapiens), P36888 [D835Y]; conditions: at 1 µM
T6 sequence (whole entry): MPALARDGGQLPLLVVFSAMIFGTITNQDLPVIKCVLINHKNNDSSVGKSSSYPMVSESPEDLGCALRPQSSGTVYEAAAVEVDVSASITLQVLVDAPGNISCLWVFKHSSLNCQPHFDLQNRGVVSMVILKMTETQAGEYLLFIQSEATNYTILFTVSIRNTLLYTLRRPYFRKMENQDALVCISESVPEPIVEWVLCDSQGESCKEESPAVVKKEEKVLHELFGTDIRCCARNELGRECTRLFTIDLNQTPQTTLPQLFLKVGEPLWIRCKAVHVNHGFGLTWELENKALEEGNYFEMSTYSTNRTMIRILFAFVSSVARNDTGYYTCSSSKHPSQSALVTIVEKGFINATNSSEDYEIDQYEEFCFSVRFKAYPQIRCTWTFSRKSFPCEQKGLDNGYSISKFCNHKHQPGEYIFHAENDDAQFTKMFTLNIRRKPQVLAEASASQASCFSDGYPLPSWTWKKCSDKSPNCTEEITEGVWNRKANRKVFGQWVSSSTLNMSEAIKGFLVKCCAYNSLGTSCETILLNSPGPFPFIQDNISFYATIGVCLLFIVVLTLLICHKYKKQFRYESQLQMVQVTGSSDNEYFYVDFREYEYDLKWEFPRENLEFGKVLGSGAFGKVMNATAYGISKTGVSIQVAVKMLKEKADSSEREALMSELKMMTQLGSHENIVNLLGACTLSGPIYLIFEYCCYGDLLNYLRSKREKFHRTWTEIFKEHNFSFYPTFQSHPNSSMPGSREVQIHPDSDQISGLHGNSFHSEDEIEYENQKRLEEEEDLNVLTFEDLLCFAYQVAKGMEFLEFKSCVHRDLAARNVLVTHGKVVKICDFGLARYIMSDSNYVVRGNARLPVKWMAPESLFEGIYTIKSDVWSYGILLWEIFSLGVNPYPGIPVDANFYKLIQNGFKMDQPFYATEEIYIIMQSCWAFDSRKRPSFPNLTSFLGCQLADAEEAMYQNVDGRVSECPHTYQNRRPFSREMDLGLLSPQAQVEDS

[16] = target: Vascular endothelial growth factor receptor 3 (Homo sapiens) (UniProt P35916); conditions: at 0.1 µM
Chain of Vascular endothelial growth factor receptor 3 (Homo sapiens) (P35916 whole entry): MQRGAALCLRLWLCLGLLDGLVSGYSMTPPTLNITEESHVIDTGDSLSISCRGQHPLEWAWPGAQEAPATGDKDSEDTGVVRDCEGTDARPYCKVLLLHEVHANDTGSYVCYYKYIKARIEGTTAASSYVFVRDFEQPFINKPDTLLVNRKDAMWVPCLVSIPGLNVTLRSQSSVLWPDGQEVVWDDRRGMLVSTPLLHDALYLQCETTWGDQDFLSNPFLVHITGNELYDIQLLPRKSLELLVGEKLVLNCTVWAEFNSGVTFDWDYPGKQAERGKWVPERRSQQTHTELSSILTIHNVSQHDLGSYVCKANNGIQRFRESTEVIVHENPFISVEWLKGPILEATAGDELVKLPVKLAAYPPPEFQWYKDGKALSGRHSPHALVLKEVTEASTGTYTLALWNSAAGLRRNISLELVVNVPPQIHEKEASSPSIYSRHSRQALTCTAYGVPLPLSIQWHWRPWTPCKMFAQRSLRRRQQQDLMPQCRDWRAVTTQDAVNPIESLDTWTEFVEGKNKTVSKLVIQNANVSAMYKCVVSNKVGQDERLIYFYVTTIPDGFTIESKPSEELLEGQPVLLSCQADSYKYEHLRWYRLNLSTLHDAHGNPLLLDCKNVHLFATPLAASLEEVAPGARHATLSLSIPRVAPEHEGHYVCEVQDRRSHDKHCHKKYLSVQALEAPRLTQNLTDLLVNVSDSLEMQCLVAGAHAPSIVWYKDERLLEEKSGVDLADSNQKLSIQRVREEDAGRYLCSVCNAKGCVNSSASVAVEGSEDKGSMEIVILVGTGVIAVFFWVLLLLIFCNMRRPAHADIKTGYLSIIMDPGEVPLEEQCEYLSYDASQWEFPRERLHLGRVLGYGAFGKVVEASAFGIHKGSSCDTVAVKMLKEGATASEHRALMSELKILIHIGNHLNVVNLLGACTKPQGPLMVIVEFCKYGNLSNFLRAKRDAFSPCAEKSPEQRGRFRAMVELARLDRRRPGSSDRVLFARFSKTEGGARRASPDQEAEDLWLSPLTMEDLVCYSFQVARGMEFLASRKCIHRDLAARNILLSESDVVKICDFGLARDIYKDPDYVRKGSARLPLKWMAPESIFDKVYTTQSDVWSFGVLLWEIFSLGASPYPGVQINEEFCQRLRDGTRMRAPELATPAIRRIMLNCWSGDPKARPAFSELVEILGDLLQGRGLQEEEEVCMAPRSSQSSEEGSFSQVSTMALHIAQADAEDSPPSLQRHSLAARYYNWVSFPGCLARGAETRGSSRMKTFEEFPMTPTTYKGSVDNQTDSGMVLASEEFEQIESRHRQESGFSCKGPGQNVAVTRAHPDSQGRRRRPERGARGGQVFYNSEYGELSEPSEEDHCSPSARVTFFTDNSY

[17] = target: Vascular endothelial growth factor receptor 3 (Homo sapiens) (UniProt P35916); conditions: at 1 µM
[18] = target: Macrophage colony-stimulating factor 1 receptor (Homo sapiens) (UniProt P07333); conditions: at 0.1 µM
Chain of Macrophage colony-stimulating factor 1 receptor (Homo sapiens) (P07333 whole entry): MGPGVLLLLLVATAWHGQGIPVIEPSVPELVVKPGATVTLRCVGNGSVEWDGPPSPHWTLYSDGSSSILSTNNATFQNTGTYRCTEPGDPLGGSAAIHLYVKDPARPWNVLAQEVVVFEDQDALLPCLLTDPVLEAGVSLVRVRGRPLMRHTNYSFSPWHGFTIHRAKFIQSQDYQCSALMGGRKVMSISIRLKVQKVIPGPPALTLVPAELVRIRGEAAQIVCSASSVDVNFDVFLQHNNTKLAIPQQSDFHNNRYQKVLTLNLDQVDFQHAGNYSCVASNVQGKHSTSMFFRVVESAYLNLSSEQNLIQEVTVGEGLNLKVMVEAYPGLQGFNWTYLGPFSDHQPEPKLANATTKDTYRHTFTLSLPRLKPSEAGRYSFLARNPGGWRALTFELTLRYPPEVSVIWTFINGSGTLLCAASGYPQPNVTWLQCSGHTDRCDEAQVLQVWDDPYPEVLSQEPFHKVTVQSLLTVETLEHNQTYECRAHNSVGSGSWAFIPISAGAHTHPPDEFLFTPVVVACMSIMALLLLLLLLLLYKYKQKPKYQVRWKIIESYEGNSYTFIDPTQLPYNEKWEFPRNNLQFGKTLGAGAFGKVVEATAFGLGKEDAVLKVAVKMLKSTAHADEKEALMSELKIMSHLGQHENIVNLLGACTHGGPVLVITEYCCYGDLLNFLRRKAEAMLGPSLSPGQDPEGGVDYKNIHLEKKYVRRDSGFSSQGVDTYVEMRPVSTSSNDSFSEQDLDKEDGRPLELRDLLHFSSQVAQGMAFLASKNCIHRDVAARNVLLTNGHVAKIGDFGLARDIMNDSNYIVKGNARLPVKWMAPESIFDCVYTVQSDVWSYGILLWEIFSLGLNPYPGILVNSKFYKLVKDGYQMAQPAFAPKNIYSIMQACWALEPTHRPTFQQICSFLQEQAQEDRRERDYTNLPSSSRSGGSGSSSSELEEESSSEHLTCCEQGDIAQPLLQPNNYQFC

[19] = target: Macrophage colony-stimulating factor 1 receptor (Homo sapiens) (UniProt P07333); conditions: at 1 µM
[20] = target: Tyrosine-protein kinase Fyn (Homo sapiens) (UniProt P06241); conditions: at 0.1 µM
Chain of Tyrosine-protein kinase Fyn (Homo sapiens) (P06241 2-537 limits assumed): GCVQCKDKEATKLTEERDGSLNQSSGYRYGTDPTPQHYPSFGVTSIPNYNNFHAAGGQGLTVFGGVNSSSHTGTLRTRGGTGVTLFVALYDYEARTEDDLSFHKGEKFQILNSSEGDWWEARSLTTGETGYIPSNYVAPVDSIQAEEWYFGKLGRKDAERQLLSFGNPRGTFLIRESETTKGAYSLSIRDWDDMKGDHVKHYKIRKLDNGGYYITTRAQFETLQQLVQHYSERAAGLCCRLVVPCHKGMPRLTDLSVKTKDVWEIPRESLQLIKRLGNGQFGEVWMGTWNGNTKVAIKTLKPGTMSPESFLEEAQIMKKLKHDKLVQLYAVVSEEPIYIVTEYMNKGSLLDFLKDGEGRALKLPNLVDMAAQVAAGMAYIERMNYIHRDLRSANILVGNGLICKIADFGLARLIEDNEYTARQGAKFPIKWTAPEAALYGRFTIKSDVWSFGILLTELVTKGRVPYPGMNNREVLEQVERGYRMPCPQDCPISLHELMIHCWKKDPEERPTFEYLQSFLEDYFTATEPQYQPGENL

Structure (SMILES)	inhibition [1]	inhibition [2]	inhibition [3]	inhibition [4]	inhibition [5]	inhibition [6]	inhibition [7]	inhibition [8]	inhibition [9]	inhibition [10]	inhibition [11]	inhibition [12]	inhibition [13]	inhibition [14]	inhibition [15]	inhibition [16]	inhibition [17]	inhibition [18]	inhibition [19]	inhibition [20]
CC(C)(CO)CNC(=O)c1ccc2c(c1)/C(=N/Nc1ccc(S(N)(=O)=O)cc1)C(=O)N2	59.7%	0.37%	1.29%	0.26%	0.85%	1.63%	0.2%	-1.3%	2.36%	2.95%	8.02%	1.21%	0.88%	61.5%	45.6%	4.05%	44.3%	-6.57%	3.69%	10.9%
CCNC(=O)O[C@H]1CN[C@H](C#Cc2cc3ncnc(Nc4ccc(OCc5cccc(F)c5)c(Cl)c4)c3s2)C1	2.76%	1.8%	2.36%	3.33%	6.2%	3.89%	0.56%	3.85%	3.51%	12%	4.6%	3.22%	3.29%	2.67%	2.57%	5.21%	-0.66%	3.01%	2.53%	3.33%
FC(F)(F)c1cccc(-c2nn3ncccc3c2-c2ccnc(Nc3ccc4c(c3)OCCO4)n2)c1	2.87%	1.52%	0.83%	3.63%	3.89%	0.6%	-0.45%	4.18%	2.91%	3.97%	1.67%	1.26%	0.65%	6.38%	3.11%	3.34%	18.5%	1.23%	7.02%	7.47%
c1ccc(COc2ccc(Nc3ncnc4ccc(-c5ccco5)cc34)cc2)cc1	3.49%	0.6%	1.07%	1.15%	0.92%	-0.18%	-0.36%	-0.99%	1.84%	1.17%	5.01%	1.78%	0.52%	5.13%	-0.59%	1.83%	0.93%	-2.64%	0.74%	0.27%
